# In PubChem BioAssay AID1645853 (Buhrlage Lab, Dana-Farber Cancer Institute and Novartis …, 2021):
# Out of some 47,000 compounds screened, about 2,000 (4.3%) were called active. No stated cut-off is given here; in the data, active means inhibition above about 30%; inactive means the rest. What follows is part of a selection rich in actives, with near analogues and random picks from the rest.
# Target: Ubiquitin carboxyl-terminal hydrolase 8 (Homo sapiens) (UniProt P40818)
# Assay: blocks human USP8 ubiquitin-rhodamine cleavage (AID 1645853)
# Conditions: purified USP8, Ub-rhodamine cleavage fluorescence, 30 min; at 20 µM; stronger effect = higher value
# Chain of Ubiquitin carboxyl-terminal hydrolase 8 (Homo sapiens) (P40818 whole entry, looked up): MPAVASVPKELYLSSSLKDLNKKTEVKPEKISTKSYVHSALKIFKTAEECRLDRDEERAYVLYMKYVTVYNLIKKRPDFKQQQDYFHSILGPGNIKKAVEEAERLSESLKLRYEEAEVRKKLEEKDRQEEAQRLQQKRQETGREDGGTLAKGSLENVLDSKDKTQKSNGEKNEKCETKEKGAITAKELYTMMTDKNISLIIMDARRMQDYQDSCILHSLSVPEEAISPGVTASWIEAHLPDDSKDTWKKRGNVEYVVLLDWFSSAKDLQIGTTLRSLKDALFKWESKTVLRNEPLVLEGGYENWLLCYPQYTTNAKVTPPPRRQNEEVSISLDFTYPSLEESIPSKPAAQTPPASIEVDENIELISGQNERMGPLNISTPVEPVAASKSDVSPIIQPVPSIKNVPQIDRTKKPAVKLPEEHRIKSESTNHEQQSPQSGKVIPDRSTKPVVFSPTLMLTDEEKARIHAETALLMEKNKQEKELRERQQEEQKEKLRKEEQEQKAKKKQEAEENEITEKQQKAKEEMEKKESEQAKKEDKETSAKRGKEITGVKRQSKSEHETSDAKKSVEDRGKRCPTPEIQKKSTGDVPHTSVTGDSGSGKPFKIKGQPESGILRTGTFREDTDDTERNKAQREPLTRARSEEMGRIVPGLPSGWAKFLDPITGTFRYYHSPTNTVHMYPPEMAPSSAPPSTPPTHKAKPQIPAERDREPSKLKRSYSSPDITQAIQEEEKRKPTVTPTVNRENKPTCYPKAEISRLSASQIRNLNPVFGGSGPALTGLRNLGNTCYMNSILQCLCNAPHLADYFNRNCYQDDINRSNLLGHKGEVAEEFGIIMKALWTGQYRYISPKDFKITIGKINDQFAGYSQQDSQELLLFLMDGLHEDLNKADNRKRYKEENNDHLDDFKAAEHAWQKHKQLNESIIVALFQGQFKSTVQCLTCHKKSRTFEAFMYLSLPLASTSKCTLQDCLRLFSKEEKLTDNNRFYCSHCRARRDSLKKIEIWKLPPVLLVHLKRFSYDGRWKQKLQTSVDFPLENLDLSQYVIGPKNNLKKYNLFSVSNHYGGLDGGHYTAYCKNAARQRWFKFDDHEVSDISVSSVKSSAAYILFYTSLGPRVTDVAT
row,SMILES,inhibition
1,Cc1ccc(Cn2cc(-c3noc(-c4ccc[nH]4)n3)nn2)cc1,35.7% (active)
2,Cc1ccc(-c2nn(-c3ccccc3)cc2CNCc2cccnc2)cc1,-268% (inactive)
3,COc1ccccc1CNC(=O)c1ccc(Cl)c(S(=O)(=O)N2CCCC2)c1,-5.09% (inactive)
4,COc1cccc(S(=O)(=O)N2CCC(n3cnnc3C3CC3)CC2)c1,1.34% (inactive)
5,O=c1c2c(ncn2C2CCCC2)n(Cc2ccccc2)c(=O)n1Cc1ccccc1,1.24% (inactive)
6,COc1ccc(CC(=O)Nc2ccc3c(c2)CCC3)cc1S(=O)(=O)N1CCOCC1,0.366% (inactive)
7,c1cc(CNCc2ccc3c(c2)OCO3)ccn1,11% (inactive)
8,O=C(CCc1nnc2n(Cc3ccccc3)c(=O)c3ccccc3n12)N1CCN(C(=O)c2ccco2)CC1,2.75% (inactive)
9,Cc1nc2cc(-c3noc(-c4sc(C)nc4C)n3)ccc2o1,7.81% (inactive)
10,CCc1nnsc1C(=O)N1CCOC(c2cccc(N(C)C)n2)C1 (stereo unspecified),11.8% (inactive)
11,COc1ccc(-c2cnoc2-c2ccc(O)cc2O)cc1OC,22% (inactive)
12,COc1ccccc1CN1C(=O)c2cc3occc3n2CC1(C)C(=O)NC1CCCCC1 (stereo unspecified),13.4% (inactive)
13,CCOC(=O)c1cc2c(ccn2C)n1CC(=O)N1CCc2ccccc2C1,-42.9% (inactive)
14,O=C(Nc1ccccc1F)NC1CCCN(c2cc(-c3ccncc3)[nH]n2)C1 (stereo unspecified),-92% (inactive)
15,COCCn1cnc2c1c(=O)n(CC(=O)Nc1c(C)cc(C)cc1C)c(=O)n2Cc1ccccc1,32.6% (active)
16,O=C(NCc1ccc2c(c1)OCO2)c1cc2c(s1)CS(=O)(=O)C2,47.6% (active)
17,COc1cccc(CNS(=O)(=O)c2cc(-c3cc(C)no3)ccc2OC)c1,-16.2% (inactive)
18,COc1cc(N2CC[C@@H]3[C@@H](CO[C@H]3CNc3ncccn3)C2)ncn1,-92.4% (inactive)
19,CC1Oc2ccccc2N(Cc2nc(-c3cccc(F)c3)no2)C1=O (stereo unspecified),-3.17% (inactive)
20,CC1(C)CC(=O)c2ccc(OCC(=O)Nc3ccccc3)cc2O1,5.38% (inactive)
21,Cc1cc(C)n(CCC(=O)NCC2CCOCC2)n1,-2.76% (inactive)
